Reference: publication PMC7819943, “Rice protein-binding microarrays: a tool to detect cis-acting elements near promoter regions in rice”
Over roughly 68,000 sequences, “fluorescence intensity (a.u.)” has its median near 9,100; the highest 2% begin near 16,000. This is one part of a sample in which the highest values are shown more often than they occur.

Target: OsWRKY34 (Oryza sativa, UniProt Q0JBA9 1-250)
Assay: protein-binding microarray (RPBM); PBS, 2% BSA, 51.3 ng/ul salmon testes DNA, 50 uM zinc acetate, 200 nM TF, 25 C, 1 h; high values mean tight binding
Details: protein: recombinant; tags: N-terminal polyhistidine and DsRed monomer fusion (pET32a); label: CyDye5-dUTP incorporated in the synthesized complementary strand; 3' TTTTT single-stranded linker to array surface; dsDNA, one strand shown
Summary of the method: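 Transcription factors, each fused N-terminally to a polyhistidine tag and DsRed, were expressed in E. coli BL21-CodonPlus and purified on Ni–NTA. A custom Agilent array was made double-stranded by primer extension with Cy5-dUTP and blocked with 2% BSA. It was incubated with 200 nM protein in PBS, 2% BSA, salmon testes DNA and 50 µM zinc acetate at 25 °C for 1 h, then washed. The binding signal is per-feature fluorescence intensity (arbitrary units) read on an Axon 4000B scanner.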

Chain of OsWRKY34 (Q0JBA9 entry or part of it): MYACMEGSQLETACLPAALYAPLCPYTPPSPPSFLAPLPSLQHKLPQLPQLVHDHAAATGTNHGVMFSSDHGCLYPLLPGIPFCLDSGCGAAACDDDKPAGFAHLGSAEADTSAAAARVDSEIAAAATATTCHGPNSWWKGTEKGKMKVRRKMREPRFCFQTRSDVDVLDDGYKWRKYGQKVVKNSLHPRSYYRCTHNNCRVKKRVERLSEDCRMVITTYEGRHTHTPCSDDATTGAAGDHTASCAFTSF

| Sequence | binding signal |
| --- | --- |
| GCTGCCCGCTCTAATCTGTTTTGTCTCCATCTGCTATGATCGGAGTCACCTAGTGCAG | 8950 fluorescence intensity (a.u.) |
| GACCGCCGCCGCTTGAGCTGACCTGACCCCGAGCCGAGCCCGGAGTCACCTAGTGCAG | 8250 fluorescence intensity (a.u.) |
| GTTTGTCAAAAAGTCAACGGCGTCATATATTATACGGAGGCGGAGTCACCTAGTGCAG | 18800 fluorescence intensity (a.u.) |
| CTTTTTAATCAACGTTTGACCATTCGTCTTATTCAATTTTCGGAGTCACCTAGTGCAG | 10900 fluorescence intensity (a.u.) |
| TCCACCATTGACCAATGCCACGTCCTGCCAAATCCTCCTCCGGAGTCACCTAGTGCAG | 10700 fluorescence intensity (a.u.) |
| GGCCGCGGCGGTGCGACGAAGAGCGGCGTCGGACAAGGGCCGGAGTCACCTAGTGCAG | 35900 fluorescence intensity (a.u.) |
| CCCGACCCAAACCTCACCGCCGCCGTCGCCGTTGCCGCCGCGGAGTCACCTAGTGCAG | 8310 fluorescence intensity (a.u.) |
| AATTTGTGTGTAATTTTTTAGGATTTGTGATGTATTTGATCGGAGTCACCTAGTGCAG | 9210 fluorescence intensity (a.u.) |
| GTCAAACATCAACTTTTCCGTCACATCAAATGTTTGGACACGGAGTCACCTAGTGCAG | 8670 fluorescence intensity (a.u.) |
| AGCCACGACCCAATCTTCGCTGCGGTTGACTTTAAATTAACGGAGTCACCTAGTGCAG | 9760 fluorescence intensity (a.u.) |
| ATCCCAAAATAATGTGTTCGGGTGGGCGGGCGGGAAATATCGGAGTCACCTAGTGCAG | 23000 fluorescence intensity (a.u.) |
| TTTGCGTCGCCTTTCATTTTGGATGTTTCAATTTGAATACCGGAGTCACCTAGTGCAG | 10400 fluorescence intensity (a.u.) |
| ATATACTCCCTCCTTCCCTAAATGTTTGACGCCGTTGACTCGGAGTCACCTAGTGCAG | 11400 fluorescence intensity (a.u.) |
| TCACCTGATCAAGTACGCGTTTTTGGCCCTCAAAAGTATTCGGAGTCACCTAGTGCAG | 8120 fluorescence intensity (a.u.) |
| AATTAGTTCCTGGACTTTGTGTATTACTAGTACTACTCCACGGAGTCACCTAGTGCAG | 8570 fluorescence intensity (a.u.) |
| GACCCACCACCACCACCACGCCGCGAGCACGCGAGCGAACCGGAGTCACCTAGTGCAG | 8880 fluorescence intensity (a.u.) |
| GATTTGGTCTGGTTTGGTTGGAGGTTAGCTCGCCTCTGATCGGAGTCACCTAGTGCAG | 19400 fluorescence intensity (a.u.) |
| TCTCAGCGGCCCGAACCTGTCTACGTCGCCCGTGTCTTGTCGGAGTCACCTAGTGCAG | 11200 fluorescence intensity (a.u.) |
| CCAGCCCACTGATTCCTCACCGAATTTTTTCATTTTTTTTCGGAGTCACCTAGTGCAG | 9700 fluorescence intensity (a.u.) |
| CCTTAACACTTAATCCATGTGATGCATCTGTCATGCAACTCGGAGTCACCTAGTGCAG | 8250 fluorescence intensity (a.u.) |
| CCGTGCCCACCTGAGCTCGCTTCGCCGCCATTGGCAGCCTCGGAGTCACCTAGTGCAG | 9100 fluorescence intensity (a.u.) |
| TAGGAGGTGGCGGCCGGTGGTGGCGGATCCGGCGGCGGGGCGGAGTCACCTAGTGCAG | 8840 fluorescence intensity (a.u.) |

| Sequence | binding signal |
| --- | --- |
| GACATATTTTTTTCTCCTCTCTTTTTTCATTTGTTTTTTTCGGAGTCACCTAGTGCAG | 11600 fluorescence intensity (a.u.) |
| CCGTATTTTAATATATGACGTCGTTGACTTTTTAACCAACCGGAGTCACCTAGTGCAG | 27300 fluorescence intensity (a.u.) |
| GTCTCCGCGCGCGCTCTCTCTTTCGTTCACTCTCGCTTTCCGGAGTCACCTAGTGCAG | 14500 fluorescence intensity (a.u.) |
| TCCTTTCCTACATGTCGCCTTTGCCGTCGCCTCAACCACACGGAGTCACCTAGTGCAG | 14200 fluorescence intensity (a.u.) |
| CCCATCGCATCTTTCCCACTCGCCCCACGCCCGCACGTCTCGGAGTCACCTAGTGCAG | 18800 fluorescence intensity (a.u.) |
| GGTCTGGTTCTTCTTGATGCGAGGCTAGCTGACGTTTTTTCGGAGTCACCTAGTGCAG | 17200 fluorescence intensity (a.u.) |
| CTCTCCGTGCATCTATATAAACTGGCCCTGATCAATCTCACGGAGTCACCTAGTGCAG | 9650 fluorescence intensity (a.u.) |
| TCTCCTCTTCTTTTTCTTCCTTCCTTTTACTCGCTCGCTCCGGAGTCACCTAGTGCAG | 9930 fluorescence intensity (a.u.) |
| AGTTTTAAGGAGGGAGTTGATGGTGGGATTGGTCATGGGACGGAGTCACCTAGTGCAG | 8620 fluorescence intensity (a.u.) |
| TAATGGAAAAAATTGTTTAAAAAAGGTCAAATAGTAAAAACGGAGTCACCTAGTGCAG | 58800 fluorescence intensity (a.u.) |
| AAACCTCCACCACCACCGCCACCACCGCCGCGCAAAACCCCGGAGTCACCTAGTGCAG | 8700 fluorescence intensity (a.u.) |
| CATCCGTATTTTAATGTATGACACCGTTGACTTTTCGACTCGGAGTCACCTAGTGCAG | 19100 fluorescence intensity (a.u.) |
| CTACGATACACCGCTTGTTTCTGTTTTTCTTATCTAGGAACGGAGTCACCTAGTGCAG | 9180 fluorescence intensity (a.u.) |
| GTCTCCATTGCACCCACGTTGGATCCGCCCTTGCACATGGCGGAGTCACCTAGTGCAG | 8470 fluorescence intensity (a.u.) |
| GTTCATTTTATAGTCTAGCAAAATTTCCTCTCTTTTTTTTCGGAGTCACCTAGTGCAG | 10700 fluorescence intensity (a.u.) |
| ATTTTTTATTTCTTTTGTTTCAAATTTCAGTTCTTTTTATCGGAGTCACCTAGTGCAG | 9720 fluorescence intensity (a.u.) |
| GAAATGTCAAATATTTGTTAAAAAGTCAACGGCGTCATACCGGAGTCACCTAGTGCAG | 11900 fluorescence intensity (a.u.) |
| ATTTCTTTCCATCCATAATTACTAGGCTGCATTGCCTCTTCGGAGTCACCTAGTGCAG | 8720 fluorescence intensity (a.u.) |
| GGGAAAGTGGTTGGCGGATATTCTTGTTTTCTTTTTTTGTCGGAGTCACCTAGTGCAG | 12500 fluorescence intensity (a.u.) |
| CCCACCTCGCTGTCGTTTCTTCCTCTGGCTGGTCGCGTTGCGGAGTCACCTAGTGCAG | 12700 fluorescence intensity (a.u.) |
| ACATGGGCTGGGCTGGGCTGGGCTCTTCTTCCTTTTTGTTCGGAGTCACCTAGTGCAG | 21900 fluorescence intensity (a.u.) |
